Hit rate of the full screen: of about 69,000 compounds, about 8,600 (12%) showed an effect of 50% or more. This excerpt belongs to a sample that is enriched for strong results.
tested on: Plasmodium berghei; assay: Screen against P. berghei liver stage (PbLuc), transformed with Luciferase, at 10uM; assay type: functional, HepG2; settings: tested at 10 uM

Row | SMILES | INHIBITION
1 | CCCNC(=O)CN1CCCC1c1nc(Cc2ccc(F)cc2)no1 (stereo not given) | 47.4%
2 | CN(C)C(=O)COCC1CN(C2CCC2)Cc2ncn(C)c21 (stereo not given) | -19.1%
3 | CCOC(=O)c1sc2ccsc2c1CNS(C)(=O)=O | 7.925%
4 | Cc1cc(F)c(S(=O)(=O)Nc2ccn(CCCC#N)n2)cc1F | 30.5%
5 | Nc1ccnc(N2CCCC(CO)(Cc3cccc(Cl)c3)C2)n1 (stereo not given) | 44.9%
6 | O=C(NCCCn1cccn1)C1COCC(=O)N1Cc1ccccc1 (stereo not given) | 49%
7 | CCC(C)[C@H](NC(=O)c1cc(F)ccc1-n1cnnn1)C(=O)OC (stereo not given in full) | 46.1%
8 | O=C(Nc1ccc(Cn2cccn2)cc1)N1CCC(CO)CC1 | 57.8%
9 | COc1ccc(C(=O)C2CCCN(Cc3cccc(F)c3)C2)c(OC)c1 (stereo not given) | 76.9%
10 | CCCc1nc(NCC(=O)N2CCOCC2)c2c(n1)c(C)nn2CC | 45.8%
11 | CC(=O)N1CCN(C(=O)c2cc(-n3cnnn3)ccc2Cl)CC1 | 6.32%
12 | COC(=O)Cn1c(=O)[nH]c2cn(-c3ccc(C)cc3)c(=O)n21 | -1.04%
13 | Cc1noc(C)c1C(=O)N1C[C@@H]2CC[C@H]1CN(c1cnccn1)C2 | -39.2%
14 | Cc1occc1CNC(=O)Nc1ccc2nc(N3CCOCC3)oc2c1 | 25.8%
15 | CCC(CC)C(O)CNC(=O)Nc1cccc(-c2nccn2C)c1 (stereo not given) | 50.8%
16 | COc1ncc(Cl)c(NCc2ccc([S+](C)[O-])cc2)n1 (stereo not given) | 61.1%
17 | Cc1cnn(CCNCc2ccc(OCc3noc(C)n3)cc2)c1 | 66.3%
18 | c1cnc(N2Cc3nccn3CC(COc3cccnc3)C2)nc1 (stereo not given) | -13.2%
19 | COc1cc(CNCCc2cnn(C)c2)cc(OC)c1OC | 31.55%
20 | NC(=O)NC(CC(=O)NCCc1ccc(F)cc1)c1ccccc1 (stereo not given) | 53.8%
21 | OCc1cn(Cc2cccc(F)c2)nn1 | 28.5%
22 | C[C@]1(O)CCN(Cc2ncccc2F)C[C@@H]1Oc1ccccc1 | -11.7%
23 | CCCC1(CO)CCCN(c2ncccc2F)C1 (stereo not given) | -29.9%
24 | O=C(c1ccccc1)N1CCN(C2CCc3ccc(F)cc32)CC1 (stereo not given) | 49.4%

Row | SMILES | INHIBITION
25 | O=C(CCn1cncn1)NC1CCS(=O)(=O)C1 (stereo not given) | 49.9%
26 | Cc1ccc(N2CCC3(CN(CCO)CCC3(F)F)C2)nn1 (stereo not given) | 39.5%
27 | CCc1cc(CNC(=O)Nc2cc(F)cc(N3CCCC3)c2)on1 | 38.3%
28 | CCC(C(=O)N1CCCSCC1)N1CCCC1=O (stereo not given) | 21.5%
29 | O=C(O)[C@@H]1CN(C(=O)Cc2ccccc2Cl)C[C@H]1C1CC1 | 79.2%
30 | COc1ccc(CCNC(=O)CC(NC(N)=O)c2ccccc2)cc1 (stereo not given) | 29.1%
31 | c1ccc(OCc2noc(CN3CCC(N4CCSCC4)CC3)n2)cc1 | 79.5%
32 | COc1ccccc1CN(CC1CCCO1)C(=O)c1ccc(F)cn1 (stereo not given) | 5.23%
33 | Cc1cccc(C(CNC(=O)NCc2cc[nH]n2)N2CCOCC2)c1 (stereo not given) | 35.95%
34 | Cc1nc(CN2CCC3(CCN(Cc4cnn(C)c4)CC3)C2=O)cs1 | -22.1%
35 | CCOC(=O)C1CCN(Cc2csc(C(C)(C)C)n2)CC1 | -13.3%
36 | Cn1cnc2c1C(COCC1CC1)CN(c1ncccn1)C2 (stereo not given) | -32%
37 | Cc1ncsc1CN1C[C@@H]2COC[C@]2(C(=O)NC(C)C)C1 | 18.6%
38 | CC(Cn1cccn1)NC(=O)NCCc1ccsc1 (stereo not given) | 21.5%
39 | Cc1noc(C)c1CC(=O)N1CCN(Cc2cscn2)CC1 | 27.94%
40 | O=C(CO)N1C[C@@H]2CC[C@H]1CN(C1Cc3ccccc3C1)C2 | 25.4%
41 | COCCn1cncc1Cn1ncc2ccccc2c1=O | 13%
42 | CCc1cc(CNC(=O)NCc2ccc(N3CCCCC3)cc2)on1 | 51.1%
43 | COc1ccc(CSc2nnc(N)n2C2CC2)cc1F | -16.3%
44 | Cc1nc(CN2CCN(c3ccc(Cl)cn3)CC2)no1 | -52.4%
45 | COc1ncc(Cl)c(NCc2ccc(C(=O)N(C)C)cc2)n1 | 58.9%
46 | O=C(CSc1nnc(N2CCCC2)s1)NC(=O)Nc1ccccc1 | -22.405%
47 | O=C(CN1CCOCC1)N1CCN(C2CCc3ccc(F)cc32)CC1 (stereo not given) | 54.4%
48 | Fc1cnc(N2CC3(CCN(CC4CC4)C3)C2)nc1 | -81.2%

Row | SMILES | INHIBITION
49 | CN(C)C(=O)N1C[C@@H]2CC[C@H]1CN(C1Cc3ccccc3C1)C2 | -57.9%
50 | Cc1ccccc1OCC(=O)NCC(c1ccc(N(C)C)cc1)N(C)C (stereo not given) | 27.5%
51 | COc1ccc(OCCCNCCn2cccn2)cc1 | 64.7%
52 | O=C(NC1CCc2nccn2C1)c1ccc(NC2CC2)nc1 (stereo not given) | 7.58%
53 | O=C(c1ncc[nH]1)N1CCC(n2cc(-c3ccccn3)nn2)CC1 | 6.88%
54 | COc1ccc(C(=O)C2CCCN(Cc3ccc(C)o3)C2)c(OC)c1 (stereo not given) | 42.9%
55 | COCCn1c(CN2CCCCO2)cnc1S(=O)(=O)CC1CCCCC1 | -2.13%
56 | Cn1cc(CN2CCC(F)(F)C3(CCN(c4ncccn4)C3)C2)cn1 (stereo not given) | 9.51%
57 | Cn1cccc1C(=O)NCc1ccnc(C2CCCOC2)n1 (stereo not given) | 39.8%
58 | O=C(COc1coc(CN2CCOCC2)cc1=O)Nc1ccccc1F | -0.532%
59 | CCc1ncc(CNC2CC(=O)N(CCc3cccc(Cl)c3)C2)cn1 (stereo not given) | -11.5%
60 | COc1cc(CNc2nc(N3CCOCC3)ns2)cc(OC)c1OC | 8.05%
61 | CS(=O)(=O)NCC1(c2ccccc2Br)CC1 | 46.6%
62 | O=C([C@@H]1Cc2[nH]cnc2CN1Cc1cc2ccccc2o1)N1CCCC1 | -67.6%
63 | CCNC(=O)NCC1(CN2CCOCC2)CCCCC1 | 11.9%
64 | CCCN(CCO)C(=O)c1cc(COc2ccc3c(c2)CCCC3)on1 | 33%
65 | CC(CNC(=O)OC(C)(C)C)N(C)C(=O)COc1ccccc1C#N (stereo not given) | 15.9%
66 | CNc1nc(C(=O)N2C[C@@H]3CCN(C)[C@@H]3C2)cs1 | 55%
67 | CC(=O)N1CCCC1c1nccnc1Nc1cccc(C)n1 (stereo not given) | 39.2%
68 | COCC(=O)N(Cc1ccc2cc[nH]c2c1)C1CC1 | 10.9%
69 | O=C(C1CC=CC1)N1CCC2(CCN(Cc3ccccn3)C2=O)C1 (stereo not given) | 17.5%
70 | CCCC(=O)Nc1cccc(C(=O)N(C)CCCC2CCCO2)c1 (stereo not given) | 33.7%

From ChEMBL document CHEMBL4513216, “Probing the Open Global Health Chemical Diversity Library for Multistage-Active Starting Points for Next-Generation Antimalarials” (ACS Infect Dis, 2020)
